# According to ChEMBL document CHEMBL4513216, “Probing the Open Global Health Chemical Diversity Library for Multistage-Active Starting Points for Next-Generation Antimalarials” (ACS Infect Dis, 2020):
# Among all 69,000 compounds or so, about 8,600 (12%) showed an effect of 50% or more. The entries come from a sample that favours strong results as a whole.
# System: Plasmodium berghei
# Assay: Screen against P. berghei liver stage (PbLuc), transformed with Luciferase, at 10uM
# Format: functional, HepG2
# Conditions: tested at 10 uM
row,SMILES,INHIBITION [%]
1,CCc1cnc(N2CC[C@@H]3CN(C(=O)c4ccco4)CCO[C@@H]3C2)nc1,92.5
2,Cc1nn(C)c(C)c1S(=O)(=O)NCC(C)(O)c1ccc2c(c1)OCO2 (stereo not given),34.3
3,Cc1nn(C)c2nc(-c3ccccn3)nc(NCCCOC(C)C)c12,5.46
4,Cc1ncnc2c1CCN(c1cc(C(F)(F)F)ncn1)CC2,-17
5,Cc1nc(CN2CC[C@@H]3O[C@@H](C(=O)N4CCOCC4)C[C@@H]32)cs1,30.9
6,Cc1cc(NCCNc2ncccc2C)n2nc(C)cc2n1,16
7,COc1cc(C(=O)NC(CC(=O)O)c2cccs2)cc(Cl)c1OC (stereo not given),18.6
8,O=C(Cc1c(F)cccc1Cl)Nc1cccc(N2CCCC2)c1,43.4
9,CC(C)c1nc(NS(=O)(=O)c2ccccc2Cl)no1,2.61
10,CCN(CC)C(CNC(=O)c1ccc(-n2cncn2)cc1)c1ccsc1 (stereo not given),-2.46
11,CC(CNS(N)(=O)=O)Oc1cccc(Cl)c1 (stereo not given),14.9
12,O=C(NC[C@]12COC[C@H]1CN(Cc1nccs1)C2)c1ccccc1,23.7
13,Cc1cnn(CCNCC(=O)NC(C)c2ccc3c(c2)OCCO3)c1 (stereo not given),8.64
14,CN1CCC(N(CCc2ccccc2)C(=O)c2cc[nH]c2)CC1,32.8
15,COc1ccc(C(=O)C2CCCN(c3cnccn3)C2)c(C)c1 (stereo not given),25.5
16,CNc1nc(N2C[C@H](NC(=O)CCOC)[C@@H](C3CC3)C2)nc2c1CCC2,33.4
17,CCNC(=O)[C@@H]1CCCN1[C@@H](C(=O)NC)c1ccccc1,-1.12
18,CC(C)(C)C(=O)NCCc1cc2nc(-c3ccncc3)ccn2n1,24.44
19,O=C(CCc1cccc(C2CCNCC2)n1)N1CCCCC1,-3.94
20,COCc1nc(C(=O)N2CCCC2c2cccc(C)c2)cs1 (stereo not given),-23.8
21,Cc1nc(C)n(C2CCCN(C(=O)CCn3ccnn3)C2)n1 (stereo not given),-10.3
22,Cn1nc(Br)nc1Sc1ccccc1NC(=O)C1CC1,37.4

row,SMILES,INHIBITION [%]
1,COc1ccc(CNC(=O)Cc2csc(C(C)=O)c2)cc1,33
2,Cc1ccc(OCC(C)NS(C)(=O)=O)cc1C (stereo not given),15.7
3,CC(C)c1cc(CN2CCC(N)CC2)no1,76.8
4,Cc1nc(N2CCOCC2)nc2c1CCN(Cc1cccnc1)CC2,4.92
5,Cc1cc(CN2CCC(CNS(=O)(=O)c3ccc(C)s3)CC2)c(C)o1,49.7
6,c1ccc(OCCN2CCN(c3ncnc4[nH]ccc34)CC2)cc1,35.1
7,CN1CCN(CC2CC2)C(=O)C12CCN(C(=O)c1ccnnc1)CC2,5.63
8,Nc1nc2nc(C3CCCN(C(=O)c4cnccn4)C3)ccc2s1 (stereo not given),26.8
9,COCc1ncn2c1CN(C(=O)c1cnc3ccccc3c1)CC2,33.2
10,COCCN1CCN(c2ccc(C)nn2)Cc2ccc(C)nc21,51.2
11,Cc1ccc(OCc2ccc(C(=O)O)s2)cc1C,-32.9
12,CC(C)c1nn(C)c(N(C)C)c1CNCc1ccc2c(c1)OCO2,3.75
13,COc1ccccc1C(C)N1CCN(S(=O)(=O)N(C)C)CC1 (stereo not given),14.7
14,Cc1cnc(-c2nc(C3CCCN(Cc4ccccc4C)C3)no2)cn1 (stereo not given),25.75
15,CCc1noc(C2CCCCN2C(=O)c2ccc(C)o2)n1 (stereo not given),45.8
16,O=C(O)C1(n2cccn2)CCN(Cc2nc(-c3ccccc3)no2)CC1,35.9
17,c1ccc(-c2noc(CCCN3CCCC3Cn3cccn3)n2)cc1 (stereo not given),45.7
18,Fc1ccccc1CC1CCN(Cc2ccccn2)CC1,45.2
19,Cc1cc(N2CCCC(N(C)C)C2)n2nc(C)cc2n1 (stereo not given),-1.16
20,CCc1nnc(Nc2cc(C)nc(C3CN(C(C)=O)CCO3)c2)s1 (stereo not given),-4.25
21,O=C(c1ccco1)N1CCc2c(COCC3CC3)cncc2C1,-3.88
22,COc1cc(C2Nc3cc(Cl)ccc3C3=NCCN32)cc(OC)c1OC (stereo not given),38.8

row,SMILES,INHIBITION [%]
1,CC(C)(C)c1n[nH]c(C2CN(Cc3nnc(C4CC4)o3)CCO2)n1 (stereo not given),-3.2
2,CN(Cc1ccccn1)CC1CCCN1c1cccnn1 (stereo not given),-8.11
3,O=C(NC1CC1)[C@H]1CC[C@@H]2[C@@H](CCN2CCOCc2ccccc2)O1,10.4
4,CN(Cc1ccc(N(C)C)cc1)C(=O)CSc1ccc(Br)cc1,79.1
5,Cc1cncc(C(=O)N2CCO[C@H]3[C@H](Oc4ccccn4)CC[C@@H]32)c1,72.9
6,Cc1ccc(Nc2cc(N3CCN(S(C)(=O)=O)CC3)nc(C)n2)cc1,-19.7
7,O=C(c1ccco1)N1CCO[C@@H]2CN(c3ncc(F)cn3)CC[C@@H]2C1,42.6
8,COc1ccc(CCN2C(=O)O[C@@H]3CN(C)C[C@@H]32)cc1,51.2
9,CCOCc1ccc(CNc2cncc(-n3cccn3)n2)cc1,80.6
10,CCN(CC)CCn1c(NC(=O)c2scnc2C)nc2ccccc21,59
11,CC1C(=O)NCCN1CCOc1ccc(C#N)cc1 (stereo not given),-17.2
12,c1cncc(CN2CC[C@H]3O[C@@H](COCC4CC4)CC[C@H]32)c1,44.9
13,O=C(Cc1ccsc1)N1CCC(c2n[nH]c3nccnc23)CC1,-0.902
14,CN1C(=O)CC(c2cnn(C)c2)C12CCN(C(=O)c1ccc[nH]1)CC2 (stereo not given),37.8
15,CN(Cc1ccco1)[C@@H]1CN(Cc2cnn(C)c2)[C@@H]2CCCO[C@H]12,38.1
16,Cc1noc(C)c1CN(C)C(=O)c1ccc(O)nc1,25.1
17,CC1c2ccsc2CCN1Cc1cc2c(cc1O)OCO2 (stereo not given),18.2
18,O=C(O)c1ccc2ccc(N3CCN(CC4CC4)CC3)n2c1,54.1
19,Cc1nn(CCC(=O)NC2CCCOC2)c(C)c1C (stereo not given),3.35
20,Cc1n[nH]c(SCC(=O)NC(c2ccccn2)C(C)C)n1 (stereo not given),58.7
21,O=C(c1cccnc1)N1CCSCC1,35.7
22,CCCS(=O)(=O)N1CC(=O)N(Cc2ccccc2OC)CC(O)C1 (stereo not given),41.1

row,SMILES,INHIBITION [%]
1,COCC(=O)N1CCC2(CC1)COc1ccccc1S(=O)(=O)N(C)C2,66.8
2,Cc1ccccc1CC(C)(C)NC(=O)COc1cccc(C(N)=O)c1,38
3,CNc1nccc(-c2cn(C)nc2C)n1,29.4
4,Cc1ncsc1C(=O)N1CC[C@@]2(O)CCN(C(=O)N3CCCC3)C[C@H]2C1,65.7
5,CCC(CNc1ncnc2oc(C)nc12)Cc1ccccc1 (stereo not given),59.5
6,Cc1nc(-n2cnnc2)ccc1-c1cccc2c1CCNC2,61.1
7,O=C(O)[C@]12CCCN(C3CCOC3)C[C@H]1CN(c1nncs1)C2 (stereo not given in full),4.98
8,Cc1ccc(C(=O)N2CCC3(CCN(Cc4ccccn4)C3=O)C2)cn1 (stereo not given),22.5
9,CNC(=O)c1ccc(CN(C(C)C)C(C)C)o1,47.9
10,COCc1nc(C(=O)N2CCCC(n3ccnc3C(C)C)C2)cs1 (stereo not given),19.5
11,CCN1CCC2(CC1)CC(NC(=O)NC)c1cc(C)ccc12 (stereo not given),-25
12,Cc1ccc(CNCC2CCN(CC(O)c3ccccc3)CC2)o1 (stereo not given),-23.8
13,Cc1ccc(Nc2nccc(C3CCCN(CC(=O)N(C)C)C3)n2)nc1 (stereo not given),79.6
14,c1ccc(-c2nnn3c2COC(CNCC2CC2)C3)cc1 (stereo not given),42.7
15,Cc1cccc(OCCNC(=O)CN2CCN(C)CC2C)c1 (stereo not given),-43.415
16,CNC(=O)C1Cn2ccnc2C2(CCN(Cc3cccc(C)n3)CC2)O1 (stereo not given),29.6
17,Cc1occc1C(=O)N1CCCC2(CCN(c3ccsc3)C2=O)C1 (stereo not given),56.7
18,Cc1nc(CN2CCO[C@@H]3CN(C(=O)CN(C)C)CC[C@@H]3C2)cs1,-9.18
19,COC(=O)C(NC(=O)CCc1ccco1)c1cc(F)ccc1F (stereo not given),-4.16
20,CC(C)CN1C(=O)c2ccc(C(=O)NCCc3c[nH]cn3)cc2C1=O,24.5
21,O=C(CCc1cccc(Cl)c1Cl)N1CCOCC1c1ncon1 (stereo not given),33.8
22,CC(NC(=O)NCCc1ccc(Cl)s1)c1ccccn1 (stereo not given),-12.1

row,SMILES,INHIBITION [%]
1,Cc1cc(CN(CCO)c2ccc(Br)cc2)on1,13.8
2,CCn1cc2c(n1)CN(Cc1ccncc1)CC2COCC1CC1 (stereo not given),40.9
3,Cc1ccc2c(c1)CCCN2C(=O)c1cncc(Br)c1,6.88
4,NC(=O)C1CN(C(=O)Nc2ccccc2Oc2ccccc2Cl)CCO1 (stereo not given),-67.7
5,Cc1cc(C)n(CC2CCCN2C(=O)c2ccc3c(c2)OCCO3)n1 (stereo not given),15.2
6,CCCn1nc2c(cc1=O)CN(Cc1cc(C)on1)CC2,40.1
7,CNc1nc(CNC(=O)Nc2cccc(Cl)c2Cl)cs1,-15.467
8,O=C(Cc1ccccc1)NCCNS(=O)(=O)C1CCCCC1,18.2
9,Fc1ccc(CC2CCN(Cc3cscn3)CC2)cc1,68.1
10,C[C@@H]1CN(C(=O)c2ccsc2)C[C@]12CCN(c1ccsc1)C2=O,35.3
11,CC(C)OCc1ncn2c1CN(CCO)CCC2,0.804
12,Cn1ccnc1CNc1nccc(-c2ncnn2C)n1,-29
13,Cc1ccccc1C(CNc1ncnc2c1CCNC2)N(C)C (stereo not given),-2.98
14,CC(COc1ccccc1)NS(C)(=O)=O (stereo not given),52.6
15,CS(=O)(=O)N1CC[C@H]2O[C@H](C(=O)NCCc3ccncc3)CC[C@H]21,-35.9
16,Cc1ccc(S(=O)(=O)N2CCC3(CC(C(=O)NC4CCC4)=NO3)C2)cc1 (stereo not given),5.67
17,CCOc1ccc(C#N)cc1NCC(=O)NC1(C#N)CCCC1,-2.53
18,Cn1c(C2CC2)nc2cc(NC(=O)C3CC=CC3)ccc21,-22.4
19,Cc1nn(C)c(Cl)c1C1CCCN1C(=O)c1cccc(C#N)c1 (stereo not given),-38.7
20,Cc1ccc(CN2CCC3(CC2)C(=O)NCCN3CC2CC2)o1,89.3
21,OCCOc1cc(F)ccc1NCc1ccc(F)c(F)c1,-16.8
22,CC(=O)N[C@@H]1Cc2ccccc2[C@H]1Nc1nnc(C2CC2)o1,52.6
